Bioassay records from PubChem.
CYP2C19 inhib: inhibitors of human CYP2C19 | inhibition, % at 5 µM | hit rate 21% among 96,000 | AID 778 | CYP2C19 Supersomes, luciferin-H EGE luminescence, 30 min | P33261;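 active = CYP2C19 inhibition above a set limit at 5 µM in the primary screen, cut at about 50% in these data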;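 note: plate controls were negative control wells for no effect and 2.5 mM tranylcypromine positive control for full effect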
CYP2C9 inhib: human CYP2C9 inhibition. P11712. CYP2C9 Supersomes, luciferin-H conversion, luminescence. inhibition, % at 5 µM. hit rate 20% among 96,000;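 active = blocking of liver enzyme CYP2C9 beyond about 50% at 5 µM, limit read from the data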
Target sequence (P11712 whole entry, looked up): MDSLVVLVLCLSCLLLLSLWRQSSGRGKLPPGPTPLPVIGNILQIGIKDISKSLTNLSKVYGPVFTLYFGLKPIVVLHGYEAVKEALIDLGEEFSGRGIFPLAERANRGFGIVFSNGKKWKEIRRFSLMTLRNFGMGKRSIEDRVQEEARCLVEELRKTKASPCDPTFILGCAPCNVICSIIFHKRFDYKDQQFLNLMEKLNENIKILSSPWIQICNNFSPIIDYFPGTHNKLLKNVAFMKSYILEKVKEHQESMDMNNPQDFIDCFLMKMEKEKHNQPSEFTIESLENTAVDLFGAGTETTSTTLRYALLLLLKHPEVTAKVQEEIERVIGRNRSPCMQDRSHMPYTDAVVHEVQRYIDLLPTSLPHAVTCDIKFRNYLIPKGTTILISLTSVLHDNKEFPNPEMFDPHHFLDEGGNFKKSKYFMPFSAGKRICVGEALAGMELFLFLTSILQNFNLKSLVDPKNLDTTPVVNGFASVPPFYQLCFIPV
CYP2C19 act: activators of human cytochrome P450 2C19; recombinant CYP2C19, luciferin-H EGE luminescence; stronger effect = higher value; 0 = fully inhibited enzyme, 1 = untreated enzyme; activation factor at 5 µM; 96,000 tested, under 10 active; AID 1025;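 active = activation factor of at least 2 at 5 µM in the primary screen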;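 note: 0 = wells with 2.5 mM tranylcypromine and 1 = vehicle-only wells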
CYP2C9 activ: CYP2C9 (human) activation. P11712. recombinant CYP2C9, luciferin-H conversion, luminescence; stronger effect = higher value; factor 1 = untreated enzyme, 0 = blocked. activation factor at 5 µM. hit rate 1.4% among 96,000. AID 1024;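 active = activation factor of 2 or more for CYP2C9 at a 5 µM dose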;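 note: 0 = sulfaphenazole-blocked wells and 1 = vehicle-only wells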
Cav3 T inh: inhibitors of human Cav3.2 T-type calcium channel; O95180; Cav3.2-expressing cells, Fluo-4 calcium fluorescence FDSS; stronger effect = lower value; B-score at 10 µM; hit rate 4% among 100,000;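 active = single-dose well whose peak fluorescence ratio is a statistical outlier from its plate by either plate-standardised score or position-corrected B-score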
An asterisk follows results filed as active; nt = no result given. The list is not random: actives were taken first. Their share in the collection is about 27%.

SMILES	CYP2C19 inhib	CYP2C9 inhib	CYP2C19 act	CYP2C9 activ	Cav3 T inh
Cc1ccc(OCc2nnc(SCC(=O)c3ccccc3)n2Cc2ccco2)cc1	97*	95*	0	0	-4.5*
O=C(NCCc1c[nH]c2ccccc12)Nc1ccccc1	91*	-20	0.1	1.2	-1.7
Cc1cccc(-c2nnc(NC(=O)c3ccc(Cl)cc3)o2)c1	1	-30	1	1.3	-4.4*
Cc1ccc(OCC(=O)Nc2nnn(C)n2)c(C)c1	0	-13	1	1.1	0.32
COc1ccc(CCc2nc(C)ccc2O)cc1	83*	66*	0.2	0.3	0.076
CCCCCC(=O)N1CC2(C)CN(C(=O)CCCCC)CC(C)(C1)C2=O	4	-3	1	1	1.2
Cc1ccc(NS(=O)(=O)c2ccc3c(c2)oc(=O)n3C)cc1F	56*	76*	0.4	0.2	-0.33
Cc1ccc(C)n1-c1ccc(-c2nnco2)cc1	43	10	0.6	0.9	0.26
Cc1cccc(NC(=O)CSc2ncnc3c2oc2ccccc23)c1	38	63*	0.6	0.4	-0.88
O=C(CCc1nc(-c2ccccc2)no1)NCC1CCCO1 (stereo not drawn)	-8	-16	1.1	1.2	nt
Cc1ccc(NCc2nnc(SCC(=O)NCc3ccco3)n2CC2CCCO2)cc1Cl (stereo not drawn)	41	56*	0.6	0.4	-1.6
CCn1c(COc2cccc(OC)c2)nnc1SCC(=O)Nc1ccccc1C(=O)OC	43	7	0.6	0.9	-3
CCN1CCN(Cc2ccc3c(c2)Cc2ccccc2-3)CC1	-8	-11	1.1	1.1	nt
COc1ccc(N2C(N)=C(C#N)C(c3cccnc3)C3=C2CC(C)(C)CC3=O)cc1 (stereo not drawn)	30	56*	0.7	0.4	nt
Nc1nnc(CC(=O)N2CCCCC2)s1	-2	0	1	1	-0.25
CCOc1ccc2nc(SCC(=O)c3cccs3)sc2c1	55*	32	0.4	0.7	0.004
O=C(c1ccccc1-c1nc(-c2ccc(Cl)cc2)no1)N1CCCC1	43	78*	0.6	0.2	-2.2
O=C(CSCCSCC(=O)c1ccco1)c1ccco1	4	28	1	0.7	0.62
COc1ccc(CN(Cc2ccccn2)C(=O)CN2C(=O)COc3ccccc32)cc1	47	42	0.5	0.6	1.3
COCCOC(=O)c1c(C)oc2ccc(OC(=O)c3c(OC)cccc3OC)cc12	93*	96*	0.1	0	-1.4
COc1ccccc1NC(=O)Cn1c(=O)n2nc(C)nc2c2ccccc21	24	20	0.8	0.8	0.68
CC(OC(=O)c1snc(C(=O)NC2CCCCC2)c1N)C(=O)NC1CCCCC1 (stereo not drawn)	nt	nt	nt	nt	-0.7
Cc1ccc(NCc2nnc(SCC(N)=O)n2CCc2ccccc2)cc1	2	-14	1	1.1	-0.55
COc1ccc(CC(=O)Nc2cccc(-c3nnc(-c4ccccc4)o3)c2)cc1OC	85*	78*	0.2	0.2	0.54
Cc1sc(NC(=O)CN2CCN(c3ccccn3)CC2)c(C#N)c1C	nt	nt	nt	nt	0.34
SMILES	CYP2C19 inhib	CYP2C9 inhib	CYP2C19 act	CYP2C9 activ	Cav3 T inh
Cc1ccccc1N(CC(=O)N/N=C/c1ccc(Cl)cc1)C(=O)c1ccccc1	68*	98*	0.3	0	-5.2*
CC(C)Cn1[nH]c2c3c(ccc2c1=O)C(=O)c1ccccc1C3=O	61*	80*	0.4	0.2	2.2
O=C(CCn1nc(-c2ccccc2)c2ccccc2c1=O)N1CCN(c2ccccc2)CC1	90*	85*	0.1	0.1	-5.3*
COc1ccc(S(=O)(=O)N(C)CC(=O)NCCC2=CCCCC2)cc1OC	82*	-11	0.2	1.1	0.45
COc1ccc[nH]c1=O	81*	33	0.2	0.7	0.33
CC(C)c1ccc(C(=O)CC2(O)C(=O)N(CN3CCOCC3)c3ccccc32)cc1 (stereo not drawn)	78*	18	0.2	0.8	-5.8*
COc1ccc(OC)c(NC(=O)CSc2nnc(C)n2Cc2ccccc2)c1	87*	29	0.1	0.7	1.2
CN(C)C(=O)N1CCN(C(=O)N2CCOCC2)CC1	nt	nt	nt	nt	0.75
Cc1nc(SCC(=O)N2CCN(c3ccccc3)CC2)c2oc3ccccc3c2n1	45	56*	0.6	0.4	-0.4
CC1CCCCN1C(=O)c1ccc(C(=O)N2CCCCC2C)cc1 (stereo not drawn)	3	8	1	0.9	0.98
Cc1ncsc1C(=O)N1N=C2/C(=C/c3ccccc3)CCCC2C1c1ccccc1 (stereo not drawn)	6	52*	0.9	0.5	nt
CCOc1cccc(OCCOc2ccccc2[N+](=O)[O-])c1	nt	nt	nt	nt	-0.25
O=C(N/N=C/c1cccs1)c1cc(-c2ccc3ccccc3c2)n[nH]1	5	30	0.9	0.7	-0.03
CCOC(=O)CSc1cn2c(n1)CCC2	nt	nt	nt	nt	0.58
CCN(CC)S(=O)(=O)c1ccc(OC)c(NC(=O)CSc2ccccc2)c1	50	89*	0.5	0.1	-2.9
NC(=O)C1CCN(C(=O)c2ccco2)CC1	nt	nt	nt	nt	0.57
O=C(Nc1nnc(-c2ccc3c(c2)CCCC3)o1)c1ccc(Cl)cc1Cl	7	32	0.9	0.7	-3.2*
O=C1c2oc3ccccc3c(=O)c2C(c2cccc(F)c2)N1CCCO (stereo not drawn)	50*	8	0.5	0.9	0.079
Nn1c(SCC(=O)NC2CCCc3ccccc32)nnc1-c1cccs1 (stereo not drawn)	40	48	0.6	0.5	0.26
CC1=C(C(=O)c2ccccc2)C(c2cn(-c3ccccc3)nc2-c2ccc(Cl)cc2)NC(=S)N1 (stereo not drawn)	5	35	0.9	0.6	-0.86
Cc1ccc(-n2nc3c(c2NC(=O)c2c(-c4ccccc4Cl)noc2C)CS(=O)(=O)C3)c(C)c1	52*	79*	0.5	0.2	nt
COc1cc(NS(=O)(=O)c2ccc(NC(=O)/C(=C\c3ccccc3OC)NC(=O)c3ccccc3)cc2)nc(OC)n1	2	2	1	1	0.028
CCNc1nc(NCC)nc(OCCNS(=O)(=O)c2cc(C)ccc2C)n1	89*	-34	0.1	1.3	0.71
CCC(=O)Nc1sc2c(c1C#N)CCCCC2	24	3	0.8	1	-1.2
O=C(NCc1ccc2c(c1)OCO2)C1CCN(c2ccc(S(=O)(=O)N3CCCC3)cc2)CC1	26	63*	0.7	0.4	-0.13
COc1ccc(C(=O)Nc2cc3c(cc2C#N)OCO3)cc1S(=O)(=O)NCc1ccco1	-2	-22	1	1.2	0.19
CNC(=O)CSc1nnc(-c2ccco2)n1-c1ccc(C)cc1	nt	nt	nt	nt	0.2
Cc1cccc(-c2c3c(=O)n(C)c(=O)n(C)c3cn2C2CCCCC2)c1	35	22	0.7	0.8	0.64
O=S(=O)(Nc1nccs1)c1cc(Cl)ccc1Cl	18	-53	0.8	1.5	-0.37
COc1ccc(N2C(=O)CC(N(Cc3ccc(S(N)(=O)=O)cc3)C(C)=O)C2=O)cc1 (stereo not drawn)	-8	-14	1.1	1.1	0.79
